BoNT A protease – blocks Botulinum neurotoxin A light chain protease; inhibition, % at 10 µM; AID 588499; 360,000 compounds, 0.17% hits; multiplex microsphere protease substrate cleavage, flow cytometry; also: plate controls were buffer without enzyme for full effect and enzyme alone for no effect
SSB-PriA inh – inhibitors of Klebsiella pneumoniae PriA binding to SSB C-terminal tail. AlphaScreen SSBct-PriA binding, biotinylated peptide. inhibition, % at 33 µM. 430,000 compounds, 0.6% hits; in the data active = inhibition mostly above about 37%, no sharp cut-off; inactive = mostly below about 20%;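 also: plate controls were negative control peptide for no effect and reference peptide for full effect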
BoNT F protease – blocks Botulinum neurotoxin F light chain protease; AID 588497; Multiplex microsphere protease cleavage assay, flow cytometry; inhibition, % at 10 µM; 360,000 compounds, 0.22% hits; in the data active = inhibition above about 35%, passing the limit was not always enough; inconclusive = no clear call, values can overlap the other calls; also: plate controls were buffer without enzyme for full effect and enzyme alone for no effect
Anthrax LF prot – anthrax lethal factor protease inhibition | inhibition, % at 10 µM | P15917 | multiplex microsphere protease cleavage assay, LF | 360,000 compounds, 0.12% hits; also: plate controls were buffer without enzyme for full effect and enzyme alone for no effect
Target sequence (P15917 whole entry, looked up): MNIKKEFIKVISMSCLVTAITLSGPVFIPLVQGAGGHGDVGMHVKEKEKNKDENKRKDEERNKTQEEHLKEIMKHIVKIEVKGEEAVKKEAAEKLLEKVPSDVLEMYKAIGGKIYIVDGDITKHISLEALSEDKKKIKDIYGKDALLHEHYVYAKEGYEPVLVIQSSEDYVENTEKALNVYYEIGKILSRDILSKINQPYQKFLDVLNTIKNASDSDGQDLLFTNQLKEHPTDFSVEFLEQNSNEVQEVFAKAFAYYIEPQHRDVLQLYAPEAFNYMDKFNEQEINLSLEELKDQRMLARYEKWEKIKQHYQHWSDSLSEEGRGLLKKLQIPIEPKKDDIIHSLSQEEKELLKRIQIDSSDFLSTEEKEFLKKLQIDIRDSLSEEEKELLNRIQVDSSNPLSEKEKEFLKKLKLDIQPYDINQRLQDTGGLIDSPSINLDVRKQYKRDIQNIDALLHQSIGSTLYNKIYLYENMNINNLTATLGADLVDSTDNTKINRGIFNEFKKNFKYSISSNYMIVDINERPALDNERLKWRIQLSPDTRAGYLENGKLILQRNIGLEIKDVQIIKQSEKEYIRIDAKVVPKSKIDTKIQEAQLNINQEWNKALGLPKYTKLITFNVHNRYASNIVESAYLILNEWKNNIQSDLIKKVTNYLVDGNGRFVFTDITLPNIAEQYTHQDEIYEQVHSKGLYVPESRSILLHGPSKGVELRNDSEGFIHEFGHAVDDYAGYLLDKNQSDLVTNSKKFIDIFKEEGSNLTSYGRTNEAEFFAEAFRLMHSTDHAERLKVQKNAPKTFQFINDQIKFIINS
Autofluor counter – compound fluorescence in toxin protease inhibitor counterscreen | compound autofluorescence counterscreen, microsphere flow cytometry; active compounds read high | fluorescence intensity (no concentration beside the values) | 360,000 compounds, 3.1% hits; in the data active = fluorescence intensity above about 16000; inconclusive = no clear call, values can overlap the other calls
Numbers without * were called inactive; ? = inconclusive; . = no result shown; ! = not confirmed by another sample. Shown are actives, neighbours in structure and some others; about 3.1% of the full set was active somewhere. Rule as the data show it, unless noted: active = inhibition above about 30%; inconclusive = no clear call, values can overlap the other calls; inactive = below that.

SMILES	BoNT A protease	SSB-PriA inh	BoNT F protease	Anthrax LF prot	Autofluor counter
CN(C)C(=C(C#N)C#N)N1CCN(c2ccc(Cl)cc2)CC1	-0.3	-5.6	1.1	4.6	4303
CCOC(=O)c1sc(NC(=O)CSc2nnc(-c3ccc(OC)cc3)n2CCOC)nc1C	1.0	-13.1	-1.3	-3.2	22333*
Cc1ccccc1N=Nc1ccc(NC(=O)c2snnc2C)c(C)c1	.	15.0	.	.	.
O=C(Nc1nccs1)c1ccc(N2CCC(Cc3ccccc3)CC2)nn1	.	-5.0	.	.	.
Cc1cc(-c2ccncc2)nn1CCNS(=O)(=O)CCC(F)(F)F	.	-5.0	.	.	.
COc1ccc2c(=O)c3c(=O)n(Cc4ccco4)c(-c4cc(OC)c(OC)c(OC)c4)nc3oc2c1	0.8	7.0	1.9	-0.7	16166*
Cc1c(C)n(Cc2ccco2)c2ncnc(Nc3ccc4c(c3)OCO4)c12	.	14.0	.	.	.
Cc1cnn(-c2nc(-c3cccs3)cc(C(F)(F)F)n2)c1	1.6	-31.9	0.2	-0.2	23064*
CC(C)C[C@H](NC(=O)N1CCN(c2ccccc2)CC1)C(=O)O	-0.8	-10.0	-9.4	-4.6	11082
C=CCOc1c(CNc2ccc(C(=O)O)cc2)cccc1OCC	?	4.4	9.2	-0.2	19846*
O=C(Nc1ccsc1C(=O)NC1CCCCC1)c1ccccc1	?	-13.7	-2.4	-0.8	20407*
O=[N+]([O-])c1ccc(NN=C2CCCCC2c2ccccn2)cc1 (configuration not stated)	.	9.2	.	.	.
O=C(COc1ccc(Cl)cc1)NCCc1ccoc1	.	-1.0	.	.	.
CCCn1nc(NC(=O)c2cccs2)c2cc3cc(C)ccc3nc21	-1.8	-0.4	?	-5.6	3878
CCOC(=O)CSc1cccc2cccnc12	0.1	98.5*	-9.2	-0.5	2798
Cc1ccc(NC(=O)c2cccc3c2-c2ccccc2C3=O)cc1C	0.2	6.2	-1.1	-7.8	5754
Cn1nnnc1SCc1ccc(C(=O)Nc2nccs2)cc1	-2.5	-3.5	-1.7	-3.1	24214*
CCOC(=O)C1=C(C)NC(C)=C(C(=O)OCC)C1	?	-14.6	?	-3.5	18757*!
Cc1cccnc1NC(=O)C1CC(=O)N(c2ccc3c(c2)OCCO3)C1 (configuration not stated)	-0.5	0.3	-1.4	-2.7	6794
O=Cc1ccc2ccc3cccnc3c2n1	-1.8	81.0*	-14.0	2.4	3565
Cc1cccc(-c2c3c(=O)n(C)c(=O)n(C)c3cn2-c2ccc(O)cc2)c1	-1.2	-14.9	-2.5	0.0	20937*
CCOC(=O)Cn1nc(C)n(-c2ccc(C(C)C)cc2)c1=O	-2.0	-16.7	-5.4	-3.8	16947*
Cn1cc(S(=O)(=O)N2CCCN(S(=O)(=O)CCOc3ccccc3)CC2)cn1	.	-22.0	.	.	.
c1ccc(-c2nnc(-c3ccccn3)nc2NC2CCCCC2)cc1	-0.6	100.9*	-14.1	-6.8	4199
COc1cc(CNc2ccc(CNc3ncn[nH]3)cc2)ccc1OCC(=O)NC(C)(C)C	-0.6	6.2	-7.8	0.9	2134
SMILES	BoNT A protease	SSB-PriA inh	BoNT F protease	Anthrax LF prot	Autofluor counter
O=C(O)C1(c2ccccc2)CCN(S(=O)(=O)c2ccccc2)CC1	-0.5	-19.1	-4.1	-2.7	4504
Cc1snc(S(=O)(=O)Cc2ccccc2Cl)c1C#N	-0.7	-1.7	-1.1	-3.0	21018*
COc1ccc(-c2cc(C(=O)O)c(C)o2)cc1OC	0.6	0.6	0.0	-4.7	20243*
CCOc1ccc(CCn2c(-c3ccco3)nc3ccccc3c2=O)cc1OCC	-0.7	9.6	-5.6	-1.9	16599*
CC(=O)Nc1ccc(C)cc1-c1nc2ccccc2[nH]c1=O	.	4.0	.	.	.
O=C1N(CCCCN2C(=O)C3(OCCO3)c3ccccc32)c2ccccc2C12OCCO2	0.1	-8.2	-1.5	0.1	3442
O=C(NC1CCCC1)c1sc(=S)n2c1[nH]c(=O)c1ccccc12	-0.8	-14.4	-6.8	1.7	9563
CC1CCN(CC(=O)N2c3ccccc3CCc3ccccc32)CC1	-0.6	4.7	-1.4	-5.8	16766*
CNCc1nc2ccccc2n1C	.	-18.0	.	.	.
Cc1cccc(C(N)=NOC(=O)c2ccc3c(c2)OCO3)c1	.	-2.7	.	.	.
Cn1c(=O)c2c(nc(CN3CCN(c4ccccc4)CC3)n2Cc2c(F)cccc2Cl)n(C)c1=O	?	5.3	-2.5	-2.3	22170*
Cc1cccc(NC(=O)CSc2ccc(-c3ccccn3)nn2)c1	.	70.7*	.	.	.
NS(=O)(=O)c1ccc(CCNC(=O)c2cc(=O)c(OCc3ccccc3)c[nH]2)cc1	.	-7.0	.	.	.
COc1ccc(CCNC(=O)CSc2nc3cc(-c4ccccc4)sc3c(=O)n2C)cc1OC	.	-9.0	.	.	.
Clc1cccc(OCc2nnc(-c3ccccc3Br)o2)c1	0.8	-81.0	-6.1	2.6	3487
CC1CCCC(NC(=O)COC(=O)Cc2ccccc2)C1C (configuration not stated)	7.1	-6.0	7.5	-20.2	17041*
Cc1sc(NC(=S)NC(=O)c2ccccc2)c(C#N)c1C	-0.1	-17.1	8.3	1.4	4166
Cn1c(CSCc2ccc(Cl)cc2)nnc1SCC(=O)Nc1nccs1	0.4	0.4	-1.0	0.5	16354*
Cc1c(C(=O)Nc2ccccc2-c2ccccc2)cccc1[N+](=O)[O-]	4.5	7.3	3.4	-10.5	20236*
CC(C)(C)OC(=O)N1CCC[C@@H]1C(=O)N1CCC(C(=O)O)CC1	-0.3	-20.6	2.6	0.1	2294
CN(C)c1ccc(NC(=O)Nc2csc3ccccc23)cc1	1.8	40.3*	?	-9.4	3009
O=C(NCCc1cccs1)c1c[nH]c(=O)n(Cc2ccccc2Cl)c1=O	.	-3.0	.	.	.
S=c1[nH]nc(COc2ccc(Cl)cc2)o1	?	1.0	0.3	-4.5	19965*
CC(C)CCNC(=O)c1ccc2c(c1)ncn2C1CCCCC1	2.8	-31.0	5.0	2.5	19635*
Cc1cc(C)c(C(=O)N2CCC3(CC2)OCCO3)c(C)c1	-2.3	1.2	25.5	5.1	3972
SMILES	BoNT A protease	SSB-PriA inh	BoNT F protease	Anthrax LF prot	Autofluor counter
COc1ccccc1NC(=O)N1CCN(c2ccc(F)cc2)CC1	1.1	-4.2	4.2	-1.0	4002
COc1ccc(S(=O)(=O)N2CCN(CCNC(=O)C(c3ccccc3)c3ccccc3)CC2)cc1	.	-2.0	.	.	.
C/C(=N\NC(=O)c1ccccc1O)c1c(O)cc(C)oc1=O	11.2	.	17.0	3.1	17536*
Cn1c(CCN2CCN(c3ccc(F)cc3)CC2)nc2cc(NC(=O)c3ccco3)ccc21	0.0	-1.4	-4.1	-1.7	24006*
CCOc1ccc(N2C(=O)Cc3ccccc3C2=O)cc1	2.5	-7.0	5.8	1.1	4047
O=C(Nc1ccccc1)c1cccnc1N1CCCC1	?	-18.8	-7.0	-4.9	17182*
